# In the library only some 8.1% were active in any assay of this set; here they are far more common.
# Epigenetic reg – Quantitative High-Throughput Screen for Regulators of Epigenetic Control. Potency, µM (top dose mostly 53.9 µM), for the others: at the highest dose GFP activation, most hits filed as activators. actives 0.2% (n = 280,000). murine LDR cells, GFP reporter derepression, 30 h; note: % of control where 0% means no effect; nearly all actives have a fitted effect of over 60% in size
#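 In this reporter-derepression format, murine cells bearing a silenced integrated CMV-GFP locus incubate with test compound (30 h, 37 C), then are washed and imaged; fluorescent objects of 20–120 um count as induced cells.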
# Gal4-VP16 FLuc – VP16 counterscreen qHTS for inhibitors of ROR gamma transcriptional activity | Drosophila S2 Gal4-VP16 UAS-luciferase, luminescence, 20 h | Potency, µM (series often up to 53.6 µM), for inactives: top-dose activity, negative = inhibition, actives largely listed as inhibitors | actives 3.5% (n = 310,000);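 note: Gal4-VP16 expression switched on by copper sulfate through the metallothionein promoter; % is set by controls: 0 for no effect and ±100 for the full control effect; nearly all actives have a fitted effect of over 50% in size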
# ClpP mod – qHTS Assay for Activators of ClpP. Potency, µM (top dose mostly 57.5 µM), without a hit: at the top dose activity change, negative = active. purified B. subtilis ClpP, FRET peptide cleavage, 20 min. actives 1.9% (n = 340,000). ATP-dependent Clp protease proteolytic subunit (Bacillus subtilis (strain 168)), P80244. AID 651965, 2013; active = well fitted falling curve with a large enough effect; inconclusive = small, poorly fitted or top-dose-only effect; inactive = no such curve, though single readings can be large or run the other way; note: the source files actives as falling curves though it sought activators and does not explain the sign; nearly all actives have a fitted effect of over 65% in size
#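 Purified B. subtilis ClpP, 10 microg/mL final in Tris/HCl pH8 with KCl, BSA, glycerol and Tween-20, cleaved an Abz/nitrotyrosine-quenched decapeptide. Fluorescence (ex 320, em 430) was read at 0 and 20 min at room temperature. Delta was normalized to 5.8 microM ADEP and DMSO/no-enzyme controls.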
# PINK1 expr mod – A Quantitative High throughput Screen to Identify Chemical Modulators of PINK1 Expression. Potency, µM (series often up to 76.6 µM), for the others: at the highest dose activation (PINK1 increase), actives largely listed as activators. PINK1 immunofluorescence, high-content cytometry, 24 h. actives 0.2% (n = 410,000); active = well fitted activation curve with a large enough effect; inconclusive = small, poorly fitted or top-dose-only effect; cell line not stated here; note: % of control where 0% means no effect; nearly all actives have a fitted effect of over 65% in size
#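 Stable cell line treated 24 h with compounds at 5 concentrations (CCCP controls), then fixed and immunostained for PINK1 plus nuclear and cell stains; PINK1 immunofluorescence quantified by laser-scanning microplate cytometry.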
# RORg inh – qHTS for inhibitors of ROR gamma transcriptional activity; Drosophila S2 Gal4-RORgamma UAS-luciferase reporter, 20 h; Potency, µM (top dose mostly 53.6 µM), without a hit: at the highest dose activity change, negative = inhibition, actives largely listed as inhibitors; AID 2551, 2010; actives 5.4% (n = 310,000); note: % is set by controls: 0 for no effect and ±100 for the full control effect; nearly all actives have a fitted effect of over 60% in size
#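 Stable Schneider cell line, Gal4 DNA-binding domain fused to ROR gamma, UAS-luciferase. Cmpd 1 hr RT → CuSO4 700 uM final → 20 hr RT → luciferase reagent 10 min → luminescence.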
# Sfp PPTase inh – qHTS Assay for Inhibitors of Bacillus subtilis Sfp phosphopantetheinyl transferase (PPTase); Potency, µM, inactives show largest response in the series, negative = inhibition, hits mostly inhibitors; Biochemical Sfp PPTase activity, qHTS; actives 3.5% (n = 310,000);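 note: the enzyme is Sfp with the accession as filed and its product quenches rhodamine fluorescence; 0% = enzyme reaction without inhibitor and -100% = no enzyme wells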
#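 Step 1, compound plus 15 nM Sfp-PPTase, 15 min, room temperature. Step 2, add rhodamine-CoA (5 uM) and BHQ-2-YbbR (12.5 uM). Step 3, read 525/598 nm fluorescence at 0 and 30 min.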
# Active calls of the source: *; ? = inconclusive; . = not tested or not shown; [ ] = another dose, or the depositor's remark. Unless noted, calls come from the whole dose curve; as a rule, active = well fitted curve in the direction sought with a large enough effect; inconclusive = small, poorly fitted or top-dose-only effect, or another doubt; inactive = no such curve, though single readings can be large; an effect the other way counts as inactive or inconclusive. Potency is the fitted concentration of half-maximal effect.
SMILES,Epigenetic reg,Gal4-VP16 FLuc,ClpP mod,PINK1 expr mod,RORg inh,Sfp PPTase inh
CCOc1ccc(NC(=O)Nc2cccc(C(=O)O)c2)cc1,0.1%,5.01µM*,.,0.9%,5.01µM*,1.4%
C=CCn1c(=NC(=O)c2cc(Cl)sc2Cl)sc2cc(S(N)(=O)=O)ccc21,?,?,?,3.8%,-2.8%,4.6%
Cc1ccc2nc(C3CCCN3Cc3nc(CCC(C)C)no3)[nH]c2c1 (stereo not drawn),0.0%,20µM*,0.2%,4.1%,7.08µM*,8.9%
NS(=O)(=O)c1ccc(-c2ccc(C=NC3CCS(=O)(=O)C3)o2)cc1 (stereo not drawn),0.7%,-1.6%,?,2.3%[38.3 µM],25.5%,6.7%
CCC(C)NC(=O)/C(=C/c1ccco1)c1ccccc1 (stereo not drawn),15.3%,?,25.1µM*,-0.6%,1.2%,3.16µM*
O=C(O)CC/C(=C\c1cc([N+](=O)[O-])ccc1Cl)c1nc2ccccc2s1,0.0%,2.3%,-2.0%,1.1%,3.0%,3.0%
CCc1ccccc1NC(=S)N(CCN(C)C)Cc1cccs1,1.1%,2.4%[10 µM],.,-1.1%,11.2µM*,0.6%
CN1C(=O)c2ccccc2N(C)C1c1ccc(F)cc1 (stereo not drawn),.,8.7%,-0.3%,2.9%,30.0%,3.1%
CCn1cc(C(=O)N2CCN(c3ccccc3OC)CC2)c(=O)c2cc(S(=O)(=O)N3CCC(C)CC3)ccc21,-1.3%,.,-2.4%,0.7%,.,.
Fc1cccc(NC(=S)N2CCn3cccc3C2c2cccnc2)c1 (stereo not drawn),2.6%,-1.5%,.,-0.5%,9.2%,2.3%
O=C(N/N=C/c1cccs1)c1cccc2cc[nH]c12,-2.2%,?,-3.5%,-0.2%[38.3 µM],2.82µM*,4.1%
N#Cc1ccc(C(=O)Nc2nnc(-c3ccco3)o2)cc1,-2.7%,3.16µM*,.,2.5%,1µM*,24.1%
O=C(Cc1ccc([N+](=O)[O-])cc1)Nc1nccs1,1.1%,-27.5%,0.6%,1.4%,-0.3%,-6.8%
CC(Nc1nc(=S)nc(Nc2ccc(F)cc2)[nH]1)c1ccccc1 (stereo not drawn),.,?,-1.0%,17.6%,?,44.7µM*
CCN(C(=S)Nc1cccnc1)c1ccccc1,-2.6%,13.4%,0.3%,3.0%,-26.3%,-20.4%
O=C(Nc1nc2ccc(Cl)cc2s1)c1ccco1,-1.0%,?,?,-2.1%,?,4.4%
Cc1ccsc1C(=O)Nc1nnc(-c2ccco2)o1,-2.2%,?,-1.3%,.,0.282µM*,8.6%
Cc1c(CCC(C)C)c(=O)n2c([nH]c3ccccc32)c1C#N,-0.8%,0.4%,3.16µM*,1.0%,8.2%,7.8%
COc1ccc(C(=O)Nc2ccccc2C(=O)OCc2cc(=O)n3nc(C4CC4)sc3n2)cc1,-6.1%,.,?,9.6%,.,.
Cc1nc2ccccn2c1-c1csc(Nc2cccc(O)c2)n1,2.2%,7.5%,.,0.2%,3.7%,9.8%
CC(C)CC(NC(=O)C(NC(=O)C(Cc1ccc(OCc2ccccc2)cc1)NC(=O)OC(C)(C)C)C(C)C)C(N)=O (stereo not drawn),2.1%,12.6µM*,-1.1%,10.4%,?,39.8%
COC(=O)C/C=C\[C@@H](C)[C@@H](/C=N\OC[C@@H]1O[C@H](c2ccccc2)C=C[C@@H]1Oc1ccc(OC)cc1)OC,1.1%[10.1 µM],16.9%[10 µM],.,.,-5.9%[10 µM],4.1%
CCOc1ccc(NC(=O)c2c(NCc3sccc3C)sc3c2CCCCC3)cc1,1.9%,.,-2.2%,2.8%,.,.
COc1cccc(C(=O)Nc2nnc(SCC(=O)Nc3ccc(NC(C)=O)cc3)s2)c1,.,?,-1.5%,1.8%,11.2µM*,8.1%
Fc1ccccc1COc1ccc(Br)cc1CNCc1ccncc1,-4.3%,?,0.9%,1.1%,?,79.4µM*
SMILES,Epigenetic reg,Gal4-VP16 FLuc,ClpP mod,PINK1 expr mod,RORg inh,Sfp PPTase inh
Cc1ccc(NC(=O)C2CCN(S(=O)(=O)c3ccc4[nH]c5c(c4c3)CCCCC5)CC2)cc1,-2.9%,.,-14.4%,1.2%,.,.
O=C(NCc1ccc(Cl)cc1)c1cnc(N2CCCCC2)c2ccccc12,0.0%,.,28.2µM*,0.6%,.,.
Cc1cccn2cc(-c3ccccc3)nc12,-1.0%,-26.2%,10µM*,0.3%,11.2µM*,0.7%
COCCn1c(=N)c(C(=O)NCc2ccco2)cc2c(=O)n3ccccc3nc21,-0.7%,-0.7%,28.2µM*,-1.5%,-2.8%,-0.4%
CCCCCCCNC(=O)COc1ccc2c(c1)C(=O)CC(C)(C)O2,-1.0%,-13.5%,28.2µM*,3.1%[38.3 µM],20.7%,-0.9%
CCOC(=O)CC(=O)Nc1ccccc1C(=O)O,-1.1%,-4.3%,-28.0%,0.1%,14.6%,14.2%
Cc1cc(Br)ccc1NC(=S)Nc1cccc([N+](=O)[O-])c1,-0.9%,?,0.3%,39.8µM*,11.2µM*,?
Cc1ccc(NC(=O)c2cnn3c(C(F)F)cc(-c4ccccc4)nc23)c(C)c1,-0.1%,.,2.9%,1.1%,.,.
O=C(Nc1cccc(Cl)c1)c1c(NC(=O)C(F)(F)F)sc2c1CCCC2,-1.6%,.,-0.6%,39.8µM*,.,.
COCCCNc1nc2c(S(=O)(=O)c3ccc(C)c(C)c3)nnn2c2ccc(Cl)cc12,0.0%,.,3.7%,-0.8%,.,.
Cc1cccc(NC(=O)c2nc[nH]c2C(=O)NCCCNC(=O)c2[nH]cnc2C(=O)Nc2cccc(C)c2)c1,.,.,-2.7%,0.6%,.,.
COc1cccc(NC(=S)NC(=O)Cc2ccccc2)c1,.,.,-1.5%,0.3%,.,.
CCc1ccc(S(=O)(=O)NC2CC(C)(C)NC(C)(C)C2)cc1,.,-4.3%,.,-0.8%,2µM*,10.3%
O=C(COc1ccccc1F)Nc1ccccc1C(=O)OCc1cc(=O)n2nc(C3CC3)sc2n1,-1.2%,.,0.5%,-0.5%,.,.
Oc1c(C=C2N=c3ccccc3=N2)sc(=S)n1-c1ccc(F)cc1,6.3%,12.6µM*,-1.0%,2.9%,?,4.2%
CCc1nnc(NC(=O)CSc2nccn2Cc2ccc(Cl)cc2)s1,-6.5%,.,0.7%,2.7%,.,.
CC1CCc2c(sc(N)c2C(N)=O)C1 (stereo not drawn),-4.8%,-8.1%,-7.6%,5.9%[38.3 µM],0.4%,-82.7%
S=c1[nH]nc(COc2ccc3c(c2)OCO3)n1-c1ccccc1,-1.0%,11.2µM*,0.6%,0.0%,3.55µM*,39.8µM*
COCC(=O)Nc1cc(C(=O)NC2Cc3ccccc3C2)cc2nc(-c3cccnc3)n(C)c12,.,.,.,0.8%,.,.

# Screens (PubChem BioAssay)
